Source: the supplement of paper PMC4466236
The full ranking holds about 33,000 sequences; the median of “E-score (dimensionless, -0.5 to 0.5)” is about -0.058, and the highest 2% start at about 0.35. The entries come from a sample that favours the highest values as a whole.

Tested on: MvaT
Assay: PBM 8-mer E-score (mean of HK and ME arrays) (E-score (dimensionless, -0.5 to 0.5)); higher = stronger relative binding preference
How it was run: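 Reported values are rank-based E-scores, taken as the mean of two universal arrays and parsed with a custom script. Each 8-mer score falls between -0.5 and 0.5. The arrays, ME and HK, were double-stranded 60-mers with a constant 25-mer primer region and a variable 35-mer region covering all 8-mers. They were probed, by an earlier protocol, with full-length P. aeruginosa MvaT carrying an N-terminal glutathione S-transferase fusion.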

| Sequence | PBM 8-mer E-score |
| --- | --- |
| ACGCAGGC | -0.282 |
| CCAAATCC | -0.193 |
| CTATATAG | 0.388 |
| CGGTGCTA | -0.21 |
| AATAGTAG | 0.294 |
| ACCCGTCG | -0.0362 |
| GAAACATA | 0.343 |
| AGCCTTCG | -0.32 |
| GCTATACA | 0.135 |
| ATAATTGG | 0.308 |
| AATAATTA | 0.463 |
| ACATATTC | 0.281 |
| ATAATAAG | 0.43 |
| CAATAAAA | 0.286 |
| CCGTAGGA | -0.216 |
| CTTAACTA | 0.305 |
| CTAGGCCA | -0.211 |
| AAAACAAT | 0.349 |
| AAACTAAA | 0.357 |
| TGGCGACA | -0.132 |
| ATTGCACG | 0.182 |
| AAAACATT | 0.225 |
| CTTGGACA | -0.17 |
| AATATCCC | 0.174 |
| ATCATATA | 0.338 |
| ATGTAATA | 0.317 |

| Sequence | PBM 8-mer E-score |
| --- | --- |
| AGAATATG | 0.277 |
| CATATAAG | 0.35 |
| AGGGGGAG | -0.246 |
| CACAATAA | 0.351 |
| GCTTATTA | 0.254 |
| AAAGTTTA | 0.353 |
| CATACAAA | 0.206 |
| ATAATCTC | 0.337 |
| GGCGGAAC | -0.146 |
| GAGTTATA | 0.369 |
| ATATATCG | 0.442 |
| ATCTAATC | 0.167 |
| GGAAGTTA | 0.227 |
| CTATCCAG | -0.0225 |
| ATAAGTTC | 0.368 |
| AGCTCGAG | -0.0655 |
| CTCGAGTA | -0.0253 |
| ATTATCTA | 0.269 |
| ATGTTATG | 0.152 |
| AAATAAGA | 0.309 |
| AATAACCG | 0.367 |
| ATTATTAA | 0.446 |
| ATTATCTG | 0.355 |
| AATTAAGC | 0.328 |
| CATTTTCG | 0.126 |
| ATCCCTTC | -0.172 |

| Sequence | PBM 8-mer E-score |
| --- | --- |
| CTATACTA | 0.156 |
| AACAATCT | 0.0729 |
| AAACCCTT | -0.0425 |
| AAAAATTT | 0.298 |
| CTTAATAC | 0.286 |
| CTGCATGC | -0.0882 |
| ACATTACC | 0.113 |
| GAATAGTA | 0.229 |
| AGCCGCAA | -0.0521 |
| AGTTTAAA | 0.378 |
| GCTAATAA | 0.338 |
| ATTATTGC | 0.292 |
| AGTAGGAT | -0.047 |
| CATTAGTA | 0.191 |
| AACACCCG | 0.00525 |
| TGTTATAA | 0.437 |
| CTAATGCA | -0.0396 |
| GAGATTAA | 0.232 |
| AGTCAGCA | -0.0242 |
| ACTTTTAG | 0.112 |
| GATTCAGA | -0.0136 |
| AACTTATT | 0.398 |
| AAGAGCTT | -0.115 |
| CGATTTAA | 0.238 |
| GTGTAACA | 0.206 |
| GCCGAACC | -0.115 |

| Sequence | PBM 8-mer E-score |
| --- | --- |
| TGCGGAAA | 0.107 |
| ACGCGGCG | -0.275 |
| GCTGCTAA | -0.101 |
| CACTATTA | 0.357 |
| AATATTGT | 0.355 |
| ATCACGGG | -0.203 |
| CCTATTAC | 0.151 |
| CTACTAAG | -0.00927 |
| ATCATTCC | -0.0603 |
| ACAAATAT | 0.405 |
| ATTTTCGA | 0.0907 |
| ACTGTAAT | 0.351 |
| AGTTATCA | 0.242 |
| CACGTCTC | -0.173 |
| AATTAAAT | 0.452 |
| AAGAGGTC | -0.209 |
| ACCATTAT | 0.332 |
| TAGTGAGA | 0.0304 |
| GTAGTGTA | 0.0767 |
| CCTAATTA | 0.358 |
| AACATAAT | 0.371 |
| CAACCATA | 0.0988 |
| ATCGGCGC | -0.104 |
| AGACCAAG | -0.0618 |
| GCATTAAC | 0.114 |
| TATTATCA | 0.404 |

| Sequence | PBM 8-mer E-score |
| --- | --- |
| GCAAAATA | 0.198 |
| ATTTCTGC | 0.125 |
| GAACGGGA | -0.0641 |
| GAAAATAC | 0.134 |
| CATAGTTA | 0.178 |
| ATTCAACG | 0.0307 |
| AACAACTT | 0.358 |
| CTTATACA | 0.229 |
| ATACATTA | 0.39 |
| GGACAGTA | -0.0349 |
| CATACATA | 0.277 |
| TAGGAAGA | 0.048 |
| AGTTAAAA | 0.37 |
| GATATGAA | 0.156 |
| ATGTAAAA | 0.247 |
| AGATAACC | -0.021 |
| CATAAGGG | -0.214 |
| CAAATGTA | 0.0762 |
| CGGTCCGA | -0.24 |
| ACAATATG | 0.262 |
| CCTTATTA | 0.292 |
| AAATATCG | 0.295 |
| ATGTTGGG | 0.105 |
| ATAATAAC | 0.422 |
| AACATTTG | 0.103 |
| ACCCATTA | 0.241 |

| Sequence | PBM 8-mer E-score |
| --- | --- |
| AACCTCCA | -0.115 |
| AACTTTAG | 0.211 |
| ATCAGTCG | -0.0941 |
| ACAAAATA | 0.39 |
| CGTCCAAC | -0.205 |
| CAATTATA | 0.414 |
| AACCACCG | -0.0371 |
| ATAAAATC | 0.193 |
| TGTTAACA | 0.33 |
| GTGTATTA | 0.276 |
| TATCTACA | 0.17 |
| CGCCTAAG | -0.113 |
| CTAGTTAA | 0.36 |
| CTGAAAAG | -0.0791 |
| AATACATC | 0.173 |
| AGATACGG | -0.112 |
| ACATAACG | 0.183 |
| ATATACAG | 0.379 |
| ATACACAG | 0.0306 |
| CCTGATGC | -0.163 |
| AACCATAT | 0.254 |
| GATAATCC | 0.175 |
| AACACACA | 0.187 |
| GGGTGCAA | -0.0874 |
| ACCCAATC | -0.0955 |
| CCACCGTC | -0.258 |

| Sequence | PBM 8-mer E-score |
| --- | --- |
| ATAAATAC | 0.362 |
| ATTTAATC | 0.346 |
| TACTCTGA | -0.066 |
| AGTATTAC | 0.306 |
| CACATACA | 0.242 |
| GCGTTATA | 0.252 |
| AAAACAAC | 0.282 |
| ATATAATG | 0.402 |
| AACCTTTA | 0.192 |
| AAGTTTAC | 0.157 |
| ATAATTCA | 0.325 |
| ATAATGGG | 0.229 |
| AAAACTGT | 0.0621 |
| CACATATG | 0.196 |
| CCTTATAA | 0.338 |
| CGGGAGAG | -0.265 |
| CTAGAGAG | -0.241 |
| AAAAAGTA | 0.154 |
| GGCCAGAA | -0.026 |
| CATAAGTA | 0.315 |
